Screening data from PubChem BioAssay.
Compounds with a hit are over-represented: about 19% of the library has one in this group of screens.
Lassa entry inh – qHTS for Inhibitors of binding or entry into cells for Lassa Virus; Potency, µM (series often up to 37.9 µM), hits mostly inhibitors; AID 540256, 2011; 300,000 tested, 1.2% active; Lassa virus pseudotype entry inhibition, cell reporter; calls by dose curve; tested in HEK293 cells; also: nearly all actives have a fitted effect of over 50% in size
Pf growth 96h – Primary qHTS for delayed death inhibitors of the malarial parasite plastid, 96 hour incubation | P. falciparum luciferase reporter growth, 96 h | Potency, µM (series often up to 28.7 µM), actives largely listed as inhibitors | 320,000 tested, 6.9% active | AID 504834, 2011
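Delayed-death screen, second-generation endpoint: infected erythrocytes, 2% hematocrit, 0.05% parasitemia final; 96 hours at 37 C, 5% CO2; luciferase detection reagent; luminescence decrease equals reduced growth.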
Pf growth 48h – Primary qHTS for delayed death inhibitors of the malarial parasite plastid, 48 hour incubation. P. falciparum luciferase growth in erythrocytes, 48 h. Potency, µM (highest dose often 28.7 µM), hits mostly inhibitors. 310,000 tested, 5.9% active. AID 504832, 2011
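Cell-based growth assay: transgenic P. falciparum expressing firefly luciferase, cultured in red cells within RPMI 1640 containing 0.5% w/v Albumax, 24 mM bicarbonate and gentamycin. A drop in luciferase activity indicates inhibition.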
Shiga inhibitor – A qHTS for Small Molecule Inhibitors of Shiga Toxin; 290,000 tested, 9.2% active; Vero cells, Shiga toxin protein synthesis inhibition reporter; inhibition, % at 38.7 µM; in the data active = inhibition mostly above about 28%, no sharp cut-off; inactive = mostly below about 43%
CHX counter – Cycloheximide Counterscreen for Small Molecule Inhibitors of Shiga Toxin | max response, % | 300,000 tested, 12% active | AID 2314, 2010 | cell reporter, cycloheximide protein synthesis inhibition counterscreen; in the data active = max response mostly above about 13%, no sharp cut-off; inactive = mostly below about 14%; also: read at 38.3 µM for the half of the compounds with a filed dose
Marburg entry inh – qHTS for inhibitors of binding or entry into cells for Marburg Virus | Potency, µM (series often up to 37.8 µM), usual class: inhibitors | Marburg virus pseudotyped entry inhibition, cell reporter | 300,000 tested, 1.8% active; calls by dose curve; tested in HEK293 cells
A number is an active result; i = inactive; ? = inconclusive; nt = no result given. Unless noted, calls follow the shape of the dose curve; as a rule, active = well fitted inhibition curve with a large enough effect; inconclusive = small, poorly fitted or top-dose-only effect, or another doubt; inactive = no such curve, though single readings can be large or run the other way.

SMILES	Lassa entry inh	Pf growth 96h	Pf growth 48h	Shiga inhibitor	CHX counter	Marburg entry inh
Nc1nc(SCc2ccccc2)n[nH]1	i	i	i	i	11	i
NC(=O)c1ccc(NC(=O)COC(=O)CCc2ccc(S(=O)(=O)N3CCCCC3)cc2)cc1	nt	?	i	i	i	nt
CC(=O)Oc1ccccc1N(C(C)=O)S(=O)(=O)c1ccc2ccccc2c1	i	2.3µM	i	i	i	?
O=C(O)c1cc(-c2ccc3ccccc3c2)nc2ccc(F)cc12	nt	?	?	30	22	nt
CCn1c(SCc2ccc(C(=O)OC)o2)nnc1-c1c[nH]c2ccccc12	nt	?	nt	i	i	nt
FC(F)Oc1ccc(NC(=S)NNc2ccnc3cc(Cl)ccc23)cc1	?	?	8.3µM	i	i	11µM
COc1ccc(CN(C)CC(=O)Nc2cccc(S(=O)(=O)N(C)c3ccccc3)c2)c(OC)c1	?	15µM	?	nt	nt	?
COc1ccc(C(=O)Nc2nc3ccccc3[nH]2)cc1S(=O)(=O)N1CCOCC1	nt	i	i	i	i	nt
C/C(=N\NC(=O)c1c(C)nc2ccccn12)c1ccc(O)cc1O	i	3.3µM	?	i	i	i
CN(CCOc1ccc(Cl)cc1)CC(O)c1ccccc1 (centres undefined)	i	?	9.28µM	i	i	?
CCc1ccc(NC(=O)CSc2nc3ccccc3nc2N2CCCC2)cc1	nt	2.62µM	i	i	i	nt
N#Cc1ccc(-c2ccccc2)nc1SCC(=O)c1cccc(Cl)c1	?	i	i	i	i	i
COC(=O)CC1=C(C(=O)OC)C(c2ccc3c(c2)OCO3)C(C#N)=C(N)O1 (centres undefined)	i	i	?	i	i	i
COc1ccc(/C=C/c2cc(=O)c3cc(Cl)ccc3o2)cc1	i	i	i	i	i	?
COc1ccc(-c2nnc(SC(C(=O)c3c[nH]c4ccccc34)c3ccccc3)n2N)cc1OC (centres undefined)	?	?	8.3µM	i	i	?
O=C(c1cccnc1)N1c2ccccc2Sc2ccccc21	i	i	?	i	i	?
O=C(O)c1cc(-c2c[nH]c3ccccc23)nc2cc3ccccc3cc12	nt	i	i	67	36	nt
O/N=C/c1ccc2cccc(OCc3ccccc3)c2n1	nt	i	i	i	i	nt
Cc1c2c(nc3c(C(=O)NC4CC4)cnn13)CCCC2	i	i	i	113	35	?
CC(C)(C)C(=O)NC(=S)Nc1sc2c(c1C(N)=O)CCC2	i	?	i	i	22.4	i
CCn1c(NCc2ccccn2)nc2c1c(=O)n(C)c(=O)n2C	i	i	i	i	i	?
CC(C)(C)NC(=O)C(c1ccncc1)N(Cc1ccco1)C(=O)c1ccc(-c2ccccc2)[nH]1 (centres undefined)	?	i	?	91	39	?
Cc1ccsc1/C=N/NC(=O)c1cc(-c2ccncc2)nc2ccccc12	?	?	?	i	i	0.58µM
CSCCC1NC(=O)N(CC(=O)Nc2ccc(Cl)c(S(=O)(=O)N3CCOCC3)c2)C1=O (centres undefined)	i	nt	nt	nt	nt	?
C[C@]12C(=O)N(c3cccc(F)c3)C(=O)N1[C@@H]1c3ccccc3OC[C@@H]1[C@H]2c1ccccc1	nt	8.3µM	?	i	i	nt
SMILES	Lassa entry inh	Pf growth 96h	Pf growth 48h	Shiga inhibitor	CHX counter	Marburg entry inh
CCN(CC)S(=O)(=O)c1cc(C(=O)Nc2cc(Cl)ccc2N2CCN(C)CC2)ccc1Cl	i	2.6µM	nt	i	i	i
O=C(c1cccs1)[C@@H]1[C@@H]2C(=O)N(Cc3ccc4c(c3)OCO4)C(=O)[C@@H]2C2c3ccccc3C=CN21 (some centres undefined)	nt	10µM	?	i	i	nt
CC(C)N1CCN(S(=O)(=O)c2ccccc2)CC1	i	i	i	i	i	i
N=c1c(C(=O)NCc2ccc3c(c2)OCO3)cc2c(=O)n3ccccc3nc2n1CC1CCCO1 (centres undefined)	i	?	?	i	i	?
CNS(=O)(=O)c1cccc(C(=O)OCC(=O)c2cc(C)n(CC3CCCO3)c2C)c1 (centres undefined)	12.6µM	i	i	nt	nt	?
COc1ccccc1NC(=O)C1=C(C)Nc2ncnn2C1c1ccccc1C(=O)O (centres undefined)	i	nt	nt	nt	nt	?
Cc1cc(NC(=O)NC(=O)c2ccccc2)no1	i	?	i	38	20	i
Cc1cc(=O)oc2c3c(cc(OCC(=O)N[C@@H](C)C(=O)O)c12)OC(C)(C)CC3	nt	i	i	i	i	nt
CCN(CC)CCNC(=S)Nc1ccc2nc(N3CCCC3)cc(C)c2c1	?	i	?	i	i	4.1µM
O=C(NCCN1CCc2ccccc2C1)Nc1ccc([N+](=O)[O-])cc1	nt	?	?	i	i	nt
CCOc1ccc(-c2nnn(CC(=O)c3ccc4c(c3)OCCO4)n2)cc1OCC	i	15µM	i	i	34	i
Cc1c(Cl)cccc1NC(=O)NNC(=O)CCc1ccccc1	nt	i	?	i	i	nt
C/C(=N\OC(=O)c1ccc(F)cc1)c1ccc(F)c(F)c1	nt	i	i	i	i	nt
CCOc1ccc(C(=O)N2CCC(c3ccncc3)CC2)cc1	i	nt	nt	nt	nt	nt
CCCCN(C(=O)NC(=O)Nc1nc2ccc(OC)cc2s1)S(C)(=O)=O	i	i	i	48	53	i
CCCS(=O)(=O)N1CCC(C(=O)NCCN(CC)c2ccccc2)CC1	i	i	i	i	i	i
CCOC(=O)c1c(C)cc(C)n2c1nc1ccccc12	i	12µM	?	i	i	?
CN(C)c1nc(N)ncc1-c1ccc(Oc2ccccc2)cc1	i	?	?	i	i	i
Cc1ccc(S(=O)(=O)NCCN=Cc2ccc(N(C)C)cc2)cc1	i	7.4µM	i	i	i	i
Cc1ccc2cc(C#N)c(SCC(=O)N3CCCC3)nc2c1	?	i	i	i	22	i
Nc1c(N(Cc2ccccc2)C(=O)CCc2ccccc2)c(=O)[nH]c(=O)n1Cc1ccccc1	?	?	?	nt	nt	i
COc1ccc(-c2ccc(C#N)c(SCC(=O)Nc3sc4c(c3C#N)CCC4)n2)cc1	i	i	i	i	i	i
c1ccc(-c2ccc(-c3nc(-c4cccnc4)no3)cc2)cc1	?	i	nt	i	33.4	?
CC(C)(C)/C(O)=C/c1nc2cc(Cl)ccc2oc1=O	i	5.9µM	9.3µM	i	i	?
COc1ccc(C=NNc2nc3ccccc3s2)cc1	?	nt	nt	nt	nt	7.1µM
Cn1cc(CN2CCCC(C(=O)c3cccs3)C2)c(-c2cccc(Cl)c2)n1 (centres undefined)	i	i	i	i	i	?
Cn1c(SCC(=O)NC2CCCC2)nnc1-c1ccncc1	i	i	i	i	i	i
